PubChem BioAssay AID1159580 (chemical genetic matrix, 2015)
Several values for one entry are separate records, joined by “and”; a condition that tells them apart may be missing. Equal values may be shown once. Hit rate of the full screen: of about 5,500 compounds, about 2,000 (36%) were called active. Roughly 18% stayed inconclusive and do not appear here. Cut-off read from the data, not from the text of the source: active = normalized growth mostly below about 0.91 (no sharp cut-off); inconclusive = no clear call, values can overlap the other calls; inactive = mostly above about 0.92. The list shows a part of the results.

Assay: chemical genetic growth profiling, strain panel (AID 1159580);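 note: tested at 20 µM; growth read once vehicle control cultures reached saturation at 30 °C; 1 = growth at the plate median or of vehicle wells; lower values mean less growth of the strain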
Details: S. cerevisiae deletion strains, growth OD

Measured: normalized growth

NCCCCN
inactive: locus YAL013W, strain DEP1, hits give low values 1.02 | locus YAL040C, strain CLN3, hits give low values 1.07 | locus YBR021W, strain FUR4, hits give low values 1.02 | locus YBR229C, strain ROT2, hits give low values 1 | locus YCL029C, strain bik1, hits give low values 0.99 | locus YCL061C, strain MRC1 (second series), hits give low values 0.999 | locus YDL035C, strain GPR1, hits give low values 1.04 | locus YDL074C, strain BRE1, hits give low values 1.01 | locus YDL101C, strain DUN1, hits give low values 1.01 | locus YDL185W, strain tfp1, hits give low values 1.02 | locus YDL192W, strain arf1, hits give low values 1.01 | locus YDR101C, strain arx1, hits give low values 0.971 | locus YDR150W, strain NUM1, hits give low values 1.01 | locus YDR162C, strain NBP2, hits give low values 1.04 | locus YDR318W, strain mcm21, hits give low values 1.01 | locus YDR363W, strain ESC2, hits give low values 1.03 | locus YDR388W, hits give low values 1.01 | locus YDR502C, strain sam2, hits give low values 0.994 | locus YEL061C, strain CIN8, hits give low values 1.01 | locus YER002W, strain NOP16, hits give low values 1 | locus YER110C, hits give low values 1.01 | locus YER155C, strain BEM2, hits give low values 1.01 | locus YER167W, strain BCK2, hits give low values 1.02 | locus YGL078C, strain dbp3, hits give low values 0.995 | locus YGL086W, strain mad1, hits give low values 0.985 | locus YGL248W, strain PDE1, hits give low values 1 | locus YGR078C, strain PAC10, hits give low values 0.999 | locus YGR135W, strain pre9, hits give low values 1.06 | locus YGR229C, strain SMI1, hits give low values 1.02 and 1.01 | locus YGR252W, strain gcn5, hits give low values 1.04 | locus YHR030C, strain SLT2, hits give low values 1 and 0.949 | locus YHR079C, strain IRE1 (second series), hits give low values 1 | locus YHR079C, strain IRE1, hits give low values 0.969 | locus YHR094C, strain hxt1, hits give low values 1.01 | locus YHR129C, strain ARP1, hits give low values 1.01 | locus YHR200W, strain rpn10, hits give low values 1 | locus YIL066C, strain RNR3, hits give low values 1.01 | locus YIL073C, strain SPO22, hits give low values 1.11 | locus YIL125W, strain kgd1, hits give low values 0.997 | locus YIR030C, strain dcg1, hits give low values 0.999 | locus YJL095W, strain BCK1, hits give low values 1.01 and 0.994 | locus YJL134W, strain LCB3, hits give low values 1.01 | locus YJL168C, strain set2, hits give low values 1.01 | locus YJL187C, strain SWE1 (second series), hits give low values 1.01 | locus YJR043C, strain POL32, hits give low values 1 | locus YJR066W, strain TOR1, hits give low values 0.93 | locus YJR075W, strain HOC1, hits give low values 1.01 | locus YKL009W, strain mrt4, hits give low values 0.99 | locus YKL068W, hits give low values 0.999 | locus YKL085W, strain MDH1 (second series), hits give low values 1 | locus YKL085W, strain MDH1, hits give low values 1 | locus YKL190W, strain CNB1, hits give low values 0.999 | locus YKR001C, strain vps1, hits give low values 1 | locus YLR039C, strain RIC1, hits give low values 1.05 | locus YLR058C, strain SHM2, hits give low values 1.01 | locus YLR102C, strain apc9, hits give low values 1 | locus YLR113W, strain HOG1, hits give low values 1.01 | locus YLR262C, strain YPT6, hits give low values 1.06 | locus YLR268W, strain sec22, hits give low values 0.996 | locus YLR330W, strain CHS5, hits give low values 1.01 | locus YLR342W, strain FKS1 (second series), hits give low values 1.07 | locus YLR371W, strain rom2, hits give low values 1 | locus YLR418C, strain cdc73, hits give low values 1.03 | locus YML016C, strain PPZ1, hits give low values 1 | locus YML032C, strain rad52, hits give low values 0.992 | locus YML124C, strain tub3, hits give low values 1 | locus YMR078C, strain ctf18, hits give low values 1 | locus YMR223W, strain ubp8, hits give low values 1.05 | locus YMR307W, strain GAS1, hits give low values 1.07 and 1.01 | locus YNL067W, strain RPL9B, hits give low values 1 | locus YNL128W, strain TEP1, hits give low values 1.01 | locus YNL153C, strain GIM3, hits give low values 1 | locus YNL175C, strain NOP13, hits give low values 1 | locus YNL183C, strain NPR1, hits give low values 0.961 | locus YNL197C, strain WHI3, hits give low values 1 | locus YNL224C, strain SQS1, hits give low values 1 | locus YNL233W, strain BNI4, hits give low values 1.01 | locus YNL250W, strain rad50, hits give low values 1.03 | locus YNL271C, strain bni1, hits give low values 1.01 | locus YNL298W, strain CLA4, hits give low values 1.01 | locus YNL307C, strain MCK1, hits give low values 1.02 | locus YNR052C, strain pop2, hits give low values 1 | locus YOL012C, strain htz1 0.897 | locus YOL147C, strain pex11, hits give low values 1.01 | locus YOR061W, strain CKA2, hits give low values 1 | locus YOR069W, strain VPS5, hits give low values 1.01 | locus YOR083W, strain WHI5 (second series), hits give low values 1.01 | locus YOR136W, strain idh2, hits give low values 0.992 | locus YOR144C, strain elg1, hits give low values 1 | locus YOR184W, strain ser1, hits give low values 1 | locus YOR231W, strain MKK1, hits give low values 0.957 | locus YOR316C, strain cot1, hits give low values 1 | locus YPL055C, strain LGE1, hits give low values 0.99 | locus YPL241C, strain CIN2, hits give low values 1.01 | locus YPL256C, strain CLN2, hits give low values 0.958 | locus YPR119W, strain clb2, hits give low values 0.994 | locus YPR141C, strain kar3, hits give low values 1 | locus YPR163C, strain tif3, hits give low values 1.01 | locus YPR167C, strain met16, hits give low values 1 | strain wtn01, hits give low values 0.995
